High-throughput results: PubChem BioAssay, National Center for Advancing Translational Sciences (NCATS)
Pf growth 96h: P. falciparum growth inhibition at 96 hours; hit rate 6.9% among 320,000; Potency, µM (series often up to 28.7 µM), for inactives: top-dose activity change, negative = inhibition, hits mostly inhibitors; AID 504834; P. falciparum luciferase reporter growth, 96 h; also: potency is read from the fitted curve at half-maximal effect; % is scaled to controls: 0 for no effect and ±100 for the full control effect
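Two-generation exposure (96 h) targets delayed-death phenotype. Reporter parasites carrying integrated firefly luciferase, in red cells at 2% hematocrit and 0.05% parasitemia final, kept at 37 C, 5% CO2; luminescence loss indicates inhibition.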
Shiga inhibitor: inhibitors of Shiga toxin in Vero cells. Vero cells, Shiga toxin protein synthesis inhibition reporter. inhibition, % at 38.7 µM. hit rate 9.2% among 290,000. AID 2315; in the data active = inhibition mostly above about 28%, no sharp cut-off; inactive = mostly below about 43%; also: 0% is about no effect
Pf growth 48h: inhibits P. falciparum growth in the first generation, 48 h; Potency, µM (top dose mostly 28.7 µM), without a hit: top-dose activity change, negative = inhibition, hits mostly inhibitors; hit rate 5.9% among 310,000; P. falciparum luciferase growth in erythrocytes, 48 h; also: potency is read from the fitted curve at half-maximal effect; % is scaled to controls: 0 for no effect and ±100 for the full control effect
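Growth was read as firefly luciferase luminescence after a 48 h, 37 C, 5% CO2 exposure of compounds to reporter-bearing P. falciparum cultures (0.1% parasitemia, 2% hematocrit final) in Albumax-supplemented RPMI 1640.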
LASV entry inh: blocks Lassa virus binding to or entry into cells. Lassa virus pseudotype entry inhibition, cell reporter. Potency, µM (highest dose often 37.9 µM), for inactives: top-dose activity change, negative = inhibition, actives largely listed as inhibitors. hit rate 1.2% among 300,000. AID 540256; calls by dose curve; tested in HEK293 cells; also: potency is read from the fitted curve at half-maximal effect; % is scaled to controls: 0 for no effect and ±100 for the full control effect; nearly all actives have a fitted effect of over 50% in size
MARV entry inh: inhibitors of Marburg virus binding or cell entry | Potency, µM (series often up to 37.8 µM), for the others: at the highest dose activity change, negative = inhibition, usual class: inhibitors | hit rate 1.8% among 300,000 | Marburg virus pseudotyped entry inhibition, cell reporter | AID 540276; calls by dose curve; tested in HEK293 cells; also: potency is read from the fitted curve at half-maximal effect; % is scaled to controls: 0 for no effect and ±100 for the full control effect
Cycloheximide cs: affects cycloheximide protein synthesis inhibition readout, counter-screen. cell reporter, cycloheximide protein synthesis inhibition counterscreen. max response, %. hit rate 12% among 300,000. AID 2314; in the data active = max response mostly above about 13%, no sharp cut-off; inactive = mostly below about 14%; also: read at 38.3 µM for the half of the compounds with a filed dose; 0% is about no effect
* hit, by the source's call; i = inactive; u = inconclusive; x = no result given; + = active, no number; [ ] = another dose, or the depositor's remark. Most compounds without a hit are left out; they make up all but 19% or so of the library. Unless noted, calls follow the shape of the dose curve; as a rule, active = well fitted inhibition curve with a large enough effect; inconclusive = small, poorly fitted or top-dose-only effect, or another doubt; inactive = no such curve, though single readings can be large or run the other way.

SMILES | Pf growth 96h | Shiga inhibitor | Pf growth 48h | LASV entry inh | MARV entry inh | Cycloheximide cs
Cc1cc(C)cc(-n2c(SCC(=O)NC3CCCCC3)nc3c([nH]c4ccccc43)c2=O)c1 | x | x | x | -20.6%[46.1 µM] | x | x
CC1(C)CC(=O)C2=C(C1)O[C@@]1(c3ccsc3)Cc3cc(C#N)ccc3C2O1 | u | i | 1.51µM* | x | x | 1.5
O=C1NCCCC2c3cc(O)c4ccccc4c3OC12N1CCCCC1 (configuration not stated) | 19.6% | 20.3 | 8.28µM* | x | -6.6% | 11.9
O=C(NCC1CCN(c2ccc(S(=O)(=O)N3CCOCC3)cc2)CC1)c1cccc(Cl)c1 | 11.7µM* | -11.6 | x | -3.3% | u | -2.6
CC(C)(C)c1ccc(C(=O)NCCc2ccccc2)cc1 | i | 52.7* | 154.2% | x | x | 45.7*
CCN(CC)c1ccc(/C=N/NC(=O)OC(C)(C)C)cc1 | 18.1% | 85.5* | 10.1% | u | 20.3%[14.2 µM] | 34.0*
O=C1COc2ccc(-c3csc(NCCc4ccccc4)n3)cc2N1 | u | 34.6 | u | u | u | 9.3
CCOc1ccc(C(=O)Nc2ccc(C(F)(F)F)n(C)c2=O)cc1 | 1.0% | -14.8 | 6.8% | -0.4%[46.1 µM] | 4.4%[46.1 µM] | -4.6
CCN(CC)c1ccc(/C=N/NC(=O)c2ccc(O)cc2)cc1 | x | 116.2* | x | x | x | 49.1*
CCS(=O)(=O)c1ncc(N(Cc2ccco2)Cc2sccc2C)c(C(=O)Nc2cc(C)ccc2C)n1 | x | x | x | -24.3%[46.1 µM] | u | x
CCc1cccc(NC(=O)c2ccc(NS(=O)(=O)c3c(C)noc3C)cc2)c1 | 99.5% | -20.3 | u | -10.5% | 17.6% | -5.0
O=C1CN(c2ccccc2)C(=S)N1C(=O)c1ccccc1 | -7.7% | 47.4* | 182.9% | -20.4%[46.1 µM] | u | 46.4*
COC(=O)c1cccc(Nc2ncnc3ccc(C)cc23)c1 | u | -12.7 | x | 13.8% | u | -3.1
N#CCC(=O)Nc1ccc(C(=O)OCC(=O)c2ccc3c(c2)NC(=O)CO3)cc1 | u | x | 13.1µM* | x | x | x
Cc1cccc2nc(CSCc3ccco3)cn12 | i | 82.4* | 64.3% | u | u | 30.9*
CC(=O)Nc1cc2nn(-c3ccccc3)nc2cc1Cl | 58.4% | 64.0* | 279.7% | u | 2.3%[46.1 µM] | 26.1*
CCc1ccccc1NS(=O)(=O)c1ccc(SC)cc1 | x | 10.9 | -6.6% | 1.3% | -7.1% | 6.9
COc1ccc(CNc2ncccn2)cc1OC | 33.5% | 9.7 | 21.5% | 24.0%[46.1 µM] | 2.9%[46.1 µM] | 6.5
COc1ccc(C2=NOC(C(=O)N3CCCCCC3)C2)cc1OC (configuration not stated) | 48.8% | -18.2 | -7.0% | 0.9% | u | -4.0
COc1ccc(Cl)cc1NC(=O)C1CCCO1 (configuration not stated) | 15.1% | -14.9 | 7.9% | -1.8% | -5.1%[46.1 µM] | -8.6
Cc1cc(Br)ccc1OCC(=O)N1CCCCCC1 | 26.5% | 27.3 | x | 3.2% | u | 24.8*
O=C(c1ccccc1)C(Nc1cccc([N+](=O)[O-])c1)c1ccccc1 (configuration not stated) | x | x | x | -13.7%[46.1 µM] | u | x
Cc1cc(N2CCC(C)CC2)nc(SCC(=O)c2ccccc2)n1 | u | 28.8* | u | -18.8% | u | 12.6*
COc1ccc(OCC(=O)NNC(=O)c2cccnc2)cc1 | 9.8% | -2.5 | 0.0% | -2.1% | 9.7% | 3.1
CCOC(=O)CCCc1c[nH]c2ccccc12 | u | 37.9 | -10.3% | 3.7% | -18.2% | 7.8
SMILES | Pf growth 96h | Shiga inhibitor | Pf growth 48h | LASV entry inh | MARV entry inh | Cycloheximide cs
Cc1ccc(NC(=O)Nc2ccon2)cc1 | 56.4% | 66.3* | 66.6% | x | x | 40.1*
C[C@@]12CCC=C[C@H]1[C@H](c1ccc3ccccc3c1Br)N(Cc1ccccc1)C2=O | 10.4µM* | -3.9 | 9.28µM* | x | x | -9.0
Cc1nc(S(=O)(=O)Nc2ccc3c(c2)OCCO3)cn1C | 11.7% | 15.3 | 14.0% | 0.2% | 4.3%[46.1 µM] | -0.8
O=C(Oc1ccc2c(c1)OCO2)C12CC3CC(CC(C3)C1)C2 | 43.7% | 3.0 | 26.2% | x | 1.5% | 2.4
C#CCOCCOCCOCCNc1nc(N2CCOCC2)nc(N2CCN(C(=O)CCCCCCCCCCNC(=O)Cn3cc(CCCCCN)nn3)CC2)n1 | u | x | 3.7µM* | x | x | x
S=C(NCC1CCCO1)NC1CCCCC1 (configuration not stated) | 2.4% | -2.2 | 19.3% | x | x | 7.1
c1coc(CNc2nc(-c3ccncc3)cs2)c1 | -7.0% | 71.6* | 88.5% | 11.4% | -19.1% | 35.6*
COc1ccc(-c2noc(CN3CCN(C(=O)c4cccs4)CC3)n2)c(OC)c1OC | u | -16.4 | -1.5% | x | x | 6.8
COc1cccc(C2=NOC(C(=O)Nc3ccc(C(C)=O)cc3)C2)c1 (configuration not stated) | 15.4% | 53.5* | -20.5% | 8.1% | u | 47.8*
CCN(CC)c1nc(Nc2ccccc2)nc(Oc2ccc(=O)[nH]n2)n1 | x | -8.0 | u | 5.6% | u | -2.0
CCOC(=O)c1sc(=NC(=O)COc2ccc(Cl)cc2)n(C)c1C | u | 11.0 | 8.4% | -1.7% | -2.8%[46.1 µM] | -1.1
CSc1c(CC(=O)Nc2ccccc2)n(C)c2ccccc12 | u | -11.0 | 10.4µM* | x | x | -2.2
Cc1nc2n(n1)C(O)c1cc([N+](=O)[O-])ccc1S2 (configuration not stated) | 1.8% | 16.2 | 12.7% | x | x | -2.0
Cc1ccc(Nc2nc(N)nc(-c3oc4ccccc4c3C)n2)cc1 | -7.8% | 46.0* | u | u | u | 23.0*
Cc1cccc(NC(=O)c2ccccc2NC(=O)CCC(=O)O)c1 | -3.2% | 11.9 | 8.3% | -5.8% | u | -2.1
O=C(CSc1nc2[nH]ncc2c(=O)[nH]1)Nc1ccc(OC(F)(F)F)cc1 | u | x | 0.4% | 16.1% | -4.4% | x
COc1ccc2nc(NC(=O)c3cccc(-c4cc5ccccc5oc4=O)c3)sc2c1 | 4.65µM* | 43.1* | u | u | u | 34.1*
Cc1ccc(S(=O)(=O)N(C)CCCC(=O)N2CCN(c3ccccn3)CC2)cc1 | x | 15.9 | 13.1µM* | -22.8% | u | -2.1
Cc1nc(/C(N)=N/OC(=O)Cc2ccccc2)no1 | u | 17.2 | 51.1% | 16.8%[46.1 µM] | 20.8% | 16.1
Cc1cc(C)c(C)c(S(=O)(=O)N2CCN(C(=O)c3ccccc3OCc3c(C)noc3C)CC2)c1C | 13.1µM* | x | 10.4µM* | x | x | x
O=C(COc1ccc(Cl)cc1)N(c1ccc(Cl)cc1)C1CN2CCC1CC2 (configuration not stated) | u | -13.3 | 0.0% | u | u | -3.1
Cc1ccc(C)c(NC(=O)Nc2ccc3c(c2)OCO3)c1 | 50.8% | 55.5* | 169.2% | x | x | 47.3*
